Sampled rows, rich in hits. Any-hit rate of the full collection: about 4.7%.
DUSP3 inh = DUSP3 (human) phosphatase inhibition; P51452; inhibition, % at 13.3 µM; recombinant VHR phosphatase, pNPP absorbance; 290,000 tested, 0.52% active; in the data active = inhibition above about 50%
CCHFV vOTU inh = blocks the CCHF virus ovarian tumor domain protease. CCHFV vOTU protease, Pep-AMC fluorescence. inhibition, % at 11.5 µM. 370,000 tested, 0.55% active
RecA splice inh = Mtb RecA intein splicing inhibition; P9WHJ3; cell-free RecA intein splicing, fluorescence; inhibition, % (test concentration not listed); 290,000 tested, 0.75% active; in the data active = inhibition above about 30%
Target sequence (P9WHJ3 whole entry, looked up, canonical isoform): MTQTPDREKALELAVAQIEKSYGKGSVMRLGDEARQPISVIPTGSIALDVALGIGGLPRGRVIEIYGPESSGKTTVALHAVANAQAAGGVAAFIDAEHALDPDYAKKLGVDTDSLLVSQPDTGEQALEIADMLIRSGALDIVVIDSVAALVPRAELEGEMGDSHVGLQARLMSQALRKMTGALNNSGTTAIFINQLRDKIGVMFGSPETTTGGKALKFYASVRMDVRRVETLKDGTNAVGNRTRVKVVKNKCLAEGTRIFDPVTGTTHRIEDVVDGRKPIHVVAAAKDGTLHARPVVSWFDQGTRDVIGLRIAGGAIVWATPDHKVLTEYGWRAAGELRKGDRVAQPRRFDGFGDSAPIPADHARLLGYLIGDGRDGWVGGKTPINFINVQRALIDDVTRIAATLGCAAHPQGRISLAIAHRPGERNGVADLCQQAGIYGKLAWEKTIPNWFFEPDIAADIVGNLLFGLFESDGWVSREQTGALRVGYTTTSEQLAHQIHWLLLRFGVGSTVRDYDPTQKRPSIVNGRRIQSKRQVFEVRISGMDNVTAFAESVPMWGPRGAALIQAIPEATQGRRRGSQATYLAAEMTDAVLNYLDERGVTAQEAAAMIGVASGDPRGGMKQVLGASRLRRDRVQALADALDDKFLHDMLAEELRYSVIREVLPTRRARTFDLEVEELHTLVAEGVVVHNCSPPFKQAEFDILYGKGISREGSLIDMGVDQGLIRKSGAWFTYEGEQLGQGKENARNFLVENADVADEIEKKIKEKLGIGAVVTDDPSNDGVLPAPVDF
SARS 3CLpro inh = SARS-CoV 3CLpro protease inhibition | recombinant SARS-CoV 3CLpro, quenched FRET peptide cleavage | inhibition, % at 6 µM | 290,000 tested, 0.14% active | AID 1706; in the data active = inhibition above about 12%
GDH-TPI counter = GDH-TPI coupled enzyme inhibition counter-screen. 360,000 tested, 1.2% active. inhibition, % at 4.8 µM. GDH-TPI coupled enzyme counterscreen, NADH absorbance
Mtb FBA inh = inhibitors of M. tuberculosis fructose-bisphosphate aldolase; P9WQA3; purified M. tuberculosis FBA, fluorescence read-out; inhibition, % at 1 µM; 360,000 tested, 2.3% active; AID 588726; in the data active = inhibition above about 27%
Large screens that a line does not name were inactive. Cut-off read from the data, not from the text of the source, unless noted: active = inhibition above about 30%; inactive = the rest.

CCOC(=O)Cc1csc(NC(=O)CSc2nc(N)c3c(C)c(C)sc3n2)n1	DUSP3 inh 50
Cc1ccc(NC(=O)OCCCN2C(=O)CCC23CCC(C)CC3)cc1 (stereo unspecified)	none (no result: DUSP3 inh, RecA splice inh, SARS 3CLpro inh, GDH-TPI counter, Mtb FBA inh)
Brc1ccccc1C1Cc2nnccc2CN1 (stereo unspecified)	none (no result: DUSP3 inh, RecA splice inh, SARS 3CLpro inh, GDH-TPI counter, Mtb FBA inh)
Cc1ccc(C(=O)N/C(=C\c2ccc(-c3cccc([N+](=O)[O-])c3)o2)C(=O)NCCCN(C)C)cc1	DUSP3 inh 54, GDH-TPI counter 59
Cc1nnc(SCC(=O)NC(C)(C)C)n1NCc1ccc(Cl)cc1	none
Cc1cc[n+](-c2[nH]c(=O)sc2/C=N/NC([S-])=Nc2ccccc2)cc1C	GDH-TPI counter 52
CCCCC(=O)Nc1ccc(C(=O)NNC(=O)c2ccco2)cc1	none (no result: RecA splice inh)
COC1(OC)N=C(N)C2(C#N)C(c3ccc(F)cc3)C12C#N (stereo unspecified)	none
CCCCc1cc(=O)oc2cc(C)cc(OCC(=O)O)c12	Mtb FBA inh 152
COCCCNC(=S)N/N=C/c1ccc(N(C)C)cc1	Mtb FBA inh 48
Cc1cc2c(C)c(C)c(=O)[nH]c2cc1N	GDH-TPI counter 35, Mtb FBA inh active
CCOc1ccc(NC(=O)NCC2CCN(c3ccc(OC)cc3)C2)cc1 (stereo unspecified)	GDH-TPI counter 33
O=c1cc(-c2ccccc2)nc2cc(-c3ccc(Br)cc3)[nH]n12	none
Cc1cc(NCCCOC(C)C)n2c(nc3ccccc32)c1C#N	Mtb FBA inh 190
CN(CC(=O)Nc1ccc(Cl)cc1)CC(=O)Nc1cc(Cl)ccc1C#N	none
CC(C)OCCCNC(=O)CN1C(=O)CSc2ccc(S(=O)(=O)N3CCCCC3)cc21	none
CCc1nc2sc3c(c2c(=O)n1N)CC(C)(C)OC3	none
CCN(CC)Cc1c(O)ccc2c(=O)c(-c3ccccc3OC)coc12	Mtb FBA inh 115.9 (no result: RecA splice inh)
CCOC(=O)c1sc(NC(=O)CSc2ccccn2)c(C#N)c1C	none
COc1ccc(NC(=O)CCNC(=O)Cn2cnc3ccccc3c2=O)cc1OC	none
Nc1ccc(-c2nc3ccc(N)cc3o2)cc1	GDH-TPI counter 46, Mtb FBA inh active (no result: RecA splice inh)
Cc1ccc(C(=O)NCCn2c(N)c(C#N)c3nc4ccccc4nc32)cc1	Mtb FBA inh 161
O=C(O)C1CCCC2CN3CCc4c([nH]c5ccccc45)C3C(O)C21 (stereo unspecified)	DUSP3 inh 55.7
CCc1ccc(Cn2ncc3c(C(=O)O)cc(C)nc32)cc1	none (no result: DUSP3 inh, RecA splice inh, SARS 3CLpro inh)
CN(C)C(=O)COc1ccc2cc(-c3ccccc3)c(=O)oc2c1	GDH-TPI counter 53, Mtb FBA inh active
COCCCN1C(=O)C(CC(=O)NC2CCCC2)CC(C(=O)N2CCOCC2)=C1C (stereo unspecified)	none (no result: DUSP3 inh, RecA splice inh, SARS 3CLpro inh)
COc1ccc(CCN(C)Cc2c(O)ccc3ccccc23)cc1OC	DUSP3 inh 58.2
Cc1cc(CNC(=O)CC2C(=O)NCCN2CC(C)(C)C)nn1C (stereo unspecified)	none
Cc1ccc(NC(=O)COC(=O)C(NS(=O)(=O)c2ccc(Cl)cc2)C(C)O)cc1C (stereo unspecified)	none
COc1ccc(N/N=C(\C#N)C(=N)N2CCCCC2)cc1	none
CCCNC(=O)C1(C)CCCN(Cc2cccc(Oc3ccccc3)c2)C1 (stereo unspecified)	none (no result: DUSP3 inh, RecA splice inh, SARS 3CLpro inh)
COc1cc(C(=O)NCC(=O)N/N=C/c2ccc(-c3ccc([N+](=O)[O-])cc3)o2)cc(OC)c1OC	none
